Test results from PubChem BioAssay (NCATS).
Records with an inconclusive call do not appear. The source made the active and inactive calls. Unless noted, calls come from the whole dose curve; as a rule, active = well fitted curve in the direction sought with a large enough effect; inconclusive = small, poorly fitted or top-dose-only effect, or another doubt; inactive = no such curve, though single readings can be large; an effect the other way counts as inactive or inconclusive.

Tests used:
[1] = NS1 protein of Zika virus - qHTS assay to identify small molecule inhibitors in human HEK 293 cells (AID 1347053);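 note: plate controls were infected untreated cells for no effect and uninfected cells for full effect; nearly all actives have a fitted effect of over 55% in size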
Outline: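 In this cell-based screen, HEK 293 cultures received compound for one hour before Zika MR766 at MOI = 0.5. NS1 was quantified 24 hours later by TR-FRET, normalized to virus-free wells and infected wells.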

[2] = target: T1, Tyrosine-protein phosphatase non-receptor type substrate 1 (Homo sapiens) + Leukocyte surface antigen CD47 (Homo sapiens) (UniProt P78324+Q08722); test: CD47-SIRPalpha protein protein interaction - LANCE assay qHTS validation (AID 1347057; active = well fitted curve in the direction sought with a large enough effect in the signal ratio, with a control signal flat, not every such curve was filed as active; the % refers to the signal ratio; note: 0% is about no effect)
Outline: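 Inhibition of soluble CD47/SIRPalpha ectodomain association by titrated compounds, measured as 665/615 nm time-resolved FRET ratio after sequential 30 min room-temperature incubations.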

[3] = target: T1, Tyrosine-protein phosphatase non-receptor type substrate 1 (Homo sapiens) + Leukocyte surface antigen CD47 (Homo sapiens); test: CD47-SIRPalpha protein protein interaction - Alpha assay qHTS validation (AID 1347059);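 note: bead proximity luminescence from CD47 binding SIRPalpha after compound preincubation with SIRPalpha; % is set by controls: 0 for no effect and ±100 for the full control effect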
Outline: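 AlphaScreen signal between CD47-His (12.5 nM) and biotin-SIRPalpha (25 nM) soluble extracellular domains, bead-captured via Ni-NTA and streptavidin. Compounds, in 7-point titrations, met SIRPalpha 30 min before CD47; PBS pH 7.4 with 0.05% IGEPAL.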

[4] = target: Parathyroid hormone/parathyroid hormone-related peptide receptor (Homo sapiens) (UniProt Q03431); test: qHTS for PTHR1 Agonists: Optimization Screen against the NCGC LOPAC library (AID 1347079);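 note: GloSensor cAMP luminescence in HEK-293 GP2 cells expressing human PTHR1 with IBMX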; note: potency is the fitted concentration of half-maximal effect
Outline: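 Signal increase flags agonism. GP2 cells, derived from HEK-293, express human PTHR1 and a GloSensor cAMP construct.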

[5] = tested on: Zika virus NS2B-NS3 protease (unlinked); test: Optimization of GU AMC qHTS for Zika virus inhibitors: Unlinked NS2B-NS3 protease assay (AID 1347151); note: nearly all actives have a fitted effect of over 80% in size; note: potency is the fitted concentration of half-maximal effect
Outline: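 Fluorescence gain (340/450 nm) over 15 min at room temperature, ~20% conversion, gave percent inhibition fitted to a 4-parameter Hill equation; enzyme was unlinked NS2B-NS3 (25 nM final), pH 8.0 Tris buffer.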

[6] = tested on: Zika virus NS2B-NS3 protease; test: Primary screen GU AMC qHTS for Zika virus inhibitors (AID 1347154); note: nearly all actives have a fitted effect of over 70% in size; note: potency is the fitted concentration of half-maximal effect
Outline: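 Fluorogenic AMC-substrate cleavage by noncovalent NS2B-NS3 protease complex (25 nM, pH 8.0 Tris buffer with Tween 20) followed for 15 minutes at room temperature (~20% conversion). Percent inhibition from ex340/em450 signal change, fitted by 4-parameter Hill equation.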

[7] = target: Lysine-specific demethylase 5B (Homo sapiens) (UniProt Q9UGL1); test: Optimization screen for KDM5B Histone Demethylases FDH coupled qHTS against the LOPAC library (AID 1347166); conditions: KDM5B demethylation, FDH-coupled NADH fluorescence (FDH is formaldehyde dehydrogenase); at 57.5 µM (top of the series); note: 0% is about no effect
Outline: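 KDM5BDeltaAP (200nM final) in 50mM HEPES pH 7.5, 0.01% Tween-20 was preincubated with compound for 10 min at room temperature. A substrate mix of 12.5uM H3K4Me3, 25uM a-ketoglutarate, ascorbate, Fe2+, NAD+ and formaldehyde dehydrogenase was then added. NADH fluorescence (340/450 nm) was read initially and after 30 min.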

[8] = Confirmatory screen NINDS Rhodamine qHTS for Zika virus inhibitors (AID 1347161); note: nearly all actives have a fitted effect of over 60% in size; note: potency is the fitted concentration of half-maximal effect
Outline: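 In 10 mM Tris-HCl pH 8.0 containing 0.01% Tween 20, linked NS2B-NS3 protease (25 nM final) is exposed to test compounds for 15 min. Cleavage of 1.5 microM Rhodamine110 substrate is tracked by fluorescence over 15 min.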

[9] = tested on: Zika virus NS2B-NS3 protease (linked); test: 384 well plate NINDS AMC confirmatory qHTS for Zika virus inhibitors (AID 1347163); note: potency is the fitted concentration of half-maximal effect; nearly all actives have a fitted effect of over 50% in size
Outline: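 Enzyme (5, 30 or 60 nM final) first met test compounds for ~15 min. The AMC-tagged peptide Ac-VKTGKR-AMC followed at 30 microM. Fluorescence was then recorded at 25 min and scaled against no-enzyme and no-inhibitor wells.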

[10] = tested on: Zika virus NS2B-NS3 protease (linked construct); test: 384 well plate NINDS Rhodamine confirmatory qHTS for Zika virus inhibitors (AID 1347164);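 note: fluorescence from protease cleavage of Ac-LKRR-rhodamine 110 substrate; potency is the fitted concentration of half-maximal effect; nearly all actives have a fitted effect of over 65% in size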
Outline: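 Fluorescence at 485/538 nm was measured 25 minutes after adding 10 microM Ac-LKRR-Rd substrate, in the dark at room temperature. The protease (5, 30 or 60 nM final) had been preincubated ~15 minutes with compound; aprotinin as control.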

[11] = Vero cells viability qHTS for Zika virus inhibitors (AID 1347167); note: potency is the fitted concentration of half-maximal effect
Outline: (§1)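 Luminescent ATP readout (CellTiter Glo) after 30 min at 37 degrees C gives viability; cells in DMEM + 4% FBS were treated 24 to 48 hours with compound, following overnight attachment.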

[12] = target: N-terminal Xaa-Pro-Lys N-methyltransferase 1 (Homo sapiens) (UniProt Q9BV86); test: qHTS Assay for Inhibitors of N-terminal methyltransferase 1 (NTMT1): LOPAC validation of the NTMT1 SAHH-coupled ThioGlo3 Assay (AID 1347143);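 note: SAH from peptide methylation measured as thiol fluorescence via SAHH coupling and ThioGlo3; nearly all actives have a fitted effect of over 70% in size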; note: potency is the fitted concentration of half-maximal effect
Outline: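 NTMT1 125nM + cpds (various conc.), 1 min RT; add SAM 100uM/SAHH 10uM/ThioGlo3 15uM (addition mix). SAHH-coupled thiol detection, Ex340/Em450, t0 and 30 min RT; signal normalized to background. LOPAC 1280-cpd pilot.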

Furin (Homo sapiens) = Furin (Homo sapiens) (UniProt P09958); test: Furin counterscreen qHTS for Zika virus inhibitors (AID 1347149); note: nearly all actives have a fitted effect of over 70% in size; note: potency is the fitted concentration of half-maximal effect
Outline: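 Counterscreen measures cleavage of 2 microM BOC-RVRR-AMC, below its ~15 microM Km, by 5 nM full-length human furin at pH 7.0 after a 15-min compound preincubation. Inhibition derives from the 15-min fluorescence increase at 37C.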

[13] = tested on: Zika virus NS2B-NS3 protease (unlinked complex); test: Confirmatory screen GU AMC qHTS for Zika virus inhibitors (AID 1347153);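 note: percent inhibition with 0% = no inhibitor control and 100% = no enzyme control; nearly all actives have a fitted effect of over 70% in size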
Outline: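 Noncovalent NS2B hydrophilic domain/NS3 protease complex (25 nM) in 10 mM Tris-HCl pH 8.0, 0.01% Tween 20 was preincubated 15 min at room temperature with compounds. Then 10 µM AMC substrate (Km 18.3 µM) was added; fluorescence was read over 15 min and fitted to a 4-parameter Hill equation.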

[14] = HepG2 cells viability qHTS for Zika virus inhibitors (AID 1347168); note: % is set by controls: 0 for no effect and ±100 for the full control effect
Outline: as §1

[15] = tested on: Zika virus NS2B-NS3 protease (linked construct); test: Confirmatory screen NINDS AMC qHTS for Zika virus inhibitors (AID 1347152)
Outline: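 IC50s from 4-parameter Hill fits of percent inhibition, based on AMC fluorescence gain (340/450 nm) over 15 min with 10 microM Bz-Nle-KRR-AMC. Enzyme: 1 nM linked NS2B-NS3 in Tris-HCl pH 8.0; 15-min compound preincubation.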

T1 sequence (P78324 whole entry, looked up, the tested form may be a part): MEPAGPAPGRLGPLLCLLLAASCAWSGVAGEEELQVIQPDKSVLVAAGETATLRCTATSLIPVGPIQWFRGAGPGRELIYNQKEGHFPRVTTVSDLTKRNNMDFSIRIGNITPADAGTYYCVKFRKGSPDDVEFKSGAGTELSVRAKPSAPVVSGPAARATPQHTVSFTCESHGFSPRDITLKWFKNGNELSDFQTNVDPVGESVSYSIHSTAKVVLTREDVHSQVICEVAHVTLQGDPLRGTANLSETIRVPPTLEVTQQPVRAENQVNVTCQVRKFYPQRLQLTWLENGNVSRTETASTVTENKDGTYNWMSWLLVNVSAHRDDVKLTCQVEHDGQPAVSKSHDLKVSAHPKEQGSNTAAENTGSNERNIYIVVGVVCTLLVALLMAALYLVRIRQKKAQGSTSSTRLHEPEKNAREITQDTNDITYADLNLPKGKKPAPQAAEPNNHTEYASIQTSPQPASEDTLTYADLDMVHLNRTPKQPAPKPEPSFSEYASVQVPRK
T1 sequence (Q08722 whole entry, looked up, the tested form may be a part): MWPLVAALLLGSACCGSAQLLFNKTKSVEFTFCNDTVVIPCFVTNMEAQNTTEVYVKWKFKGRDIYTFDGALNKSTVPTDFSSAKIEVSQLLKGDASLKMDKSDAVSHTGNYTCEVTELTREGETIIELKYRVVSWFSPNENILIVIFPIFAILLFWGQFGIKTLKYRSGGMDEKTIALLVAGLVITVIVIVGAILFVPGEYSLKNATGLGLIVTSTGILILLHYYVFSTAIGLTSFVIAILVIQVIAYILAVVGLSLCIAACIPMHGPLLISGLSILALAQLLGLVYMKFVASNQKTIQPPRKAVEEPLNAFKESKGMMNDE
Chain of Parathyroid hormone/parathyroid hormone-related peptide receptor (Homo sapiens) (Q03431 whole entry, looked up): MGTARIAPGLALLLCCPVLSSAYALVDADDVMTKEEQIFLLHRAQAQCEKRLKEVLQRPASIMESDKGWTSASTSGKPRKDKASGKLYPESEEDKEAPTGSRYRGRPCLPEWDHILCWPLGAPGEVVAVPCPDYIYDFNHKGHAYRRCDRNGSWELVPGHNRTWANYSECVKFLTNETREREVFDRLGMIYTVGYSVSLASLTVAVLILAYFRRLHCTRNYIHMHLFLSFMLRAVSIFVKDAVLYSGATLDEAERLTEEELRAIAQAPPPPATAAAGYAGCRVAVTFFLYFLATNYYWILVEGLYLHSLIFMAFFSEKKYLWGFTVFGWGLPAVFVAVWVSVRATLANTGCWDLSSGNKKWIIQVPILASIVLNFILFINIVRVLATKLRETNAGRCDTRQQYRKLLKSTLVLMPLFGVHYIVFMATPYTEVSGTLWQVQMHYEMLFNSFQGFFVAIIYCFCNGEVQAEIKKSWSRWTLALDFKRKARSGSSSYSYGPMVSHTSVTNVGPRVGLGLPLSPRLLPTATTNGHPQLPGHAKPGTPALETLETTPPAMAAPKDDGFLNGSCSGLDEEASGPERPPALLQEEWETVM
Chain of Furin (Homo sapiens) (P09958 whole entry, looked up): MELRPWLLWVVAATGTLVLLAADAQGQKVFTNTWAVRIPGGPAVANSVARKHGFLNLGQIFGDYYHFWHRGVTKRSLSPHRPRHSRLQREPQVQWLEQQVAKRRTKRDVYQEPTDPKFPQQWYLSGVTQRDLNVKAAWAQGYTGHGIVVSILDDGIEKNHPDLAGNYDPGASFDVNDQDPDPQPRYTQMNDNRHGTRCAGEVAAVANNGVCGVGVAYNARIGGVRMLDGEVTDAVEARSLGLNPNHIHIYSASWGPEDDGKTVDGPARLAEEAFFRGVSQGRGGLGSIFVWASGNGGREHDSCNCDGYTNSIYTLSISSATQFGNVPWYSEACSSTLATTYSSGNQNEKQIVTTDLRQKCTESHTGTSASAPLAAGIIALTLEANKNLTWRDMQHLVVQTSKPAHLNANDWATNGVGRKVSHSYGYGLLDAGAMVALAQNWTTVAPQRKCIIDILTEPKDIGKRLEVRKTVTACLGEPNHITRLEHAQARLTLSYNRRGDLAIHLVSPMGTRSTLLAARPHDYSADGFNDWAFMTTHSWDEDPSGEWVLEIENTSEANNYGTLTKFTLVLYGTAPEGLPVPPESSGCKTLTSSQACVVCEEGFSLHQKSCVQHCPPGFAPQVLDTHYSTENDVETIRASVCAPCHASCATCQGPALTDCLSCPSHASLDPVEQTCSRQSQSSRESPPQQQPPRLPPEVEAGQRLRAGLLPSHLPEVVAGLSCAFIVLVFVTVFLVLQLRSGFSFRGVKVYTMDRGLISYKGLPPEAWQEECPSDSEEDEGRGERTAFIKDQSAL
Chain of Lysine-specific demethylase 5B (Homo sapiens) (Q9UGL1 whole entry, looked up): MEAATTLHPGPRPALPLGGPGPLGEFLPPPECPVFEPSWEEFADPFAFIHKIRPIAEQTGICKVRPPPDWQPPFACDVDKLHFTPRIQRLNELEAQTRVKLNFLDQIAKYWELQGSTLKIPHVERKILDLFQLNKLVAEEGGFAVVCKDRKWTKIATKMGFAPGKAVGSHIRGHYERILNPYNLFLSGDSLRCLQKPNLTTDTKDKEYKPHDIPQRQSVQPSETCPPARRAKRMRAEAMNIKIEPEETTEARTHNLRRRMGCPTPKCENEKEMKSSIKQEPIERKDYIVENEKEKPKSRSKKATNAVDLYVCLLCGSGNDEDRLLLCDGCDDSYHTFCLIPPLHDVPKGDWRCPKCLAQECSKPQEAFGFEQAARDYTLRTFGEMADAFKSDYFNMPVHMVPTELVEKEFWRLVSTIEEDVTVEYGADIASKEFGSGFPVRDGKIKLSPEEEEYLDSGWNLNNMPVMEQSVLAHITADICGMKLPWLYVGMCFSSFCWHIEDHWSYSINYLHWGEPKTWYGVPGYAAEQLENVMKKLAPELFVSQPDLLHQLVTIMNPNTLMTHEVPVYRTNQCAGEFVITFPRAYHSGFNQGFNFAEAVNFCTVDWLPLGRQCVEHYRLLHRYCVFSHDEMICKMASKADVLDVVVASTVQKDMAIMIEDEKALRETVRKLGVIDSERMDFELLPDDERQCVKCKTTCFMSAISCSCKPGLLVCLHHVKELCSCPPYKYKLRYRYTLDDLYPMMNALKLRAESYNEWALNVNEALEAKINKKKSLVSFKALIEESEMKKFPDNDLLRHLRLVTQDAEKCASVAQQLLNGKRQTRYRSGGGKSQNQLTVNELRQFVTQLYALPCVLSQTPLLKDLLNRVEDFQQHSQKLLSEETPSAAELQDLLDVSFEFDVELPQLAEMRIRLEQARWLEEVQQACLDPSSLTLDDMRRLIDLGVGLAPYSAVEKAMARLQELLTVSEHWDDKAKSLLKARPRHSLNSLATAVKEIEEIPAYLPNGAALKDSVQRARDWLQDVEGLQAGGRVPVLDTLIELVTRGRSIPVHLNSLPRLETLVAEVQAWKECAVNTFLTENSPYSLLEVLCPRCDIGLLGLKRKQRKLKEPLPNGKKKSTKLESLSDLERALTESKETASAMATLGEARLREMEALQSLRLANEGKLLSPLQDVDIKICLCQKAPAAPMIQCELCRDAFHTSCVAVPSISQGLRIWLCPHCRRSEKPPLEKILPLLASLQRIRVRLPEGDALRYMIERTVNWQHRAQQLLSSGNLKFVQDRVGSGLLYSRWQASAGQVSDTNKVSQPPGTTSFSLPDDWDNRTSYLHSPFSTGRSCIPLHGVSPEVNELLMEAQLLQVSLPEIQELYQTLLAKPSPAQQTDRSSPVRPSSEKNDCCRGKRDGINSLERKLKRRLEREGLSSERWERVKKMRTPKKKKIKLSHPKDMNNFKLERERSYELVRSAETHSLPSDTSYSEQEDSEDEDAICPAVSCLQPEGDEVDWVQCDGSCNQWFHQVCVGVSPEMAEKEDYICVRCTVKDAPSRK
Chain of N-terminal Xaa-Pro-Lys N-methyltransferase 1 (Homo sapiens) (Q9BV86 whole entry, looked up): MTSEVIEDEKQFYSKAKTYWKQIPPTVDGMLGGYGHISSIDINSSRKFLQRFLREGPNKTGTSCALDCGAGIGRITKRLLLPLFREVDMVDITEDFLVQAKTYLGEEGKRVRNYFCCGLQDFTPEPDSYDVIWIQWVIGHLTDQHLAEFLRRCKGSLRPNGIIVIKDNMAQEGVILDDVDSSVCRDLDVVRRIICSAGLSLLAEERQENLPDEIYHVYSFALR

CCCCCCC(=O)OC1CC(C)(C)NC(C)(C)C1
inactive: Potency [1] | Potency [2] | Potency [3] | Potency [4] | Potency [5] | Potency [6] | activity, negative = inhibition [7] -0.896%

N#Cc1cc([N+](=O)[O-])c2sc(C(N)=O)[n+]([O-])c2c1
inactive: Potency [1] | Potency [2] | Potency [3] | Potency [4] | Potency [5]

C[C@]12C=CC(=O)C=C1CC[C@@H]1C2=CC[C@]2(C)[C@@H](C(=O)CN3CCN(c4cc(N5CCCC5)nc(N5CCCC5)n4)CC3)CC[C@@H]12
inactive: Potency [1] | Potency [2] | Potency [3] | Potency [4] | Potency [5]

CCCCCCCC/C=C\CCCCCCCC(=O)NCCc1ccc(O)c(O)c1
active: Potency [5] 7.52 µM | Potency [6] 16.8 µM | Potency [8] 19.6 µM | Potency [9] 1.12 µM | Potency [10] 3.16 µM | Potency [11] 8.27 µM
inactive: Potency [1] | Potency [2] | Potency [3] | Potency [4] | activity, negative = inhibition [7] -22.3%

O=C(O)c1ccccc1Nc1ccccc1
inactive: Potency [1] | Potency [2] | Potency [3] | Potency [4] | Potency [5] | Potency [6] | activity, negative = inhibition [7] -9.73%

CCC1(O)CC2CN(CCc3c([nH]c4ccccc34)[C@@](C(=O)OC)(c3cc4c(cc3OC)N(C=O)C3[C@]45CCN4CC=C[C@@](CC)([C@@H](OC(C)=O)[C@]3(O)C(=O)OC)[C@H]45)C2)C1 (stereo partly specified)
inactive: Potency [1] | Potency [2] | Potency [3] | Potency [4] | Potency [5] | activity, negative = inhibition [7] -9.11%

CCn1c(=O)[nH]c2cc(Cl)c(Cl)cc21
inactive: Potency [1] | Potency [2] | Potency [3] | Potency [12] | Potency [5] | Potency [6] | activity, negative = inhibition [7] -0.178%

COc1ccc(-c2cc3ncc(C)n3c(Nc3ncccc3C(N)=O)n2)cc1OC
active: Potency [5] 26.7 µM
inactive: Potency [1] | Potency [2] | Potency [3] | Potency [4]

CCc1ccc2c(-c3cccc(Cl)c3)nc(=O)n(CC)c2n1
inactive: Potency [1] | Potency [2] | Potency [3] | Potency [13] | Potency [6] | Potency [11] | outcome [14]
active: Potency [4] 2.67 µM | Potency (Furin (Homo sapiens)) 21.5 µM | Potency [5] 26.7 µM

OC[C@H]1O[C@H](n2cnc3c(N[C@H]4CCC[C@@H]4O)ncnc32)[C@H](O)[C@@H]1O
inactive: Potency [1] | Potency [2] | Potency [3] | Potency [4] | Potency [12] | Potency [5] | activity, negative = inhibition [7] -3.36%

Nc1ccc(-c2ccc3ccccc3n2)cc1
active: Potency [12] 39.8 µM | Potency [5] 23.8 µM
inactive: Potency [1] | Potency [2] | Potency [3] | Potency (Furin (Homo sapiens)) | Potency [15] | Potency [13] | Potency [8] | Potency [11] | outcome [14]

Cn1cc(C(F)(F)F)nc1-c1ccc(OCC(O)CNCCOc2ccc(O)c(C(N)=O)c2)cc1 (stereo unspecified)
active: Potency [12] 56.2 µM | Potency (Furin (Homo sapiens)) 24.1 µM | Potency [5] 26.7 µM
inactive: Potency [1] | Potency [2] | Potency [3] | Potency [8] | activity, negative = inhibition [7] -27.4% | Potency [11] | outcome [14]
